Bioassay records from PubChem.
Sampled rows, rich in hits. Any-hit rate of the full collection: about 7.3%.
NPC1 prom act: activators of NPC1 promoter | Huh7 NPC1 promoter luciferase reporter, 24 h | actives 2.4% (n = 320,000) | Potency, µM (titrated, usually from 9.22 µM), for the others: at the top dose activation, actives largely listed as activators; note: % of control where 0% means no effect; nearly all actives have a fitted effect of over 60% in size
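Stably transfected Huh7 (NPC1 promoter→luciferase), 1500 cells/well in Opti-MEM + 10% FBS, 2 h settle, then compound 24 h at 37 °C. Luminescence after 10 min with Amplite reagent.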
SMN2 splice up: SMN2 splice variant enhancement. HEK293 SMN2-luciferase splicing reporter, luminescence, 30-36 h. Potency, µM (highest dose often 46.1 µM), inactives show top-dose activity change, positive = activation, actives largely listed as activators. actives 2.8% (n = 210,000). AID 1458; note: % of control where 0% means no effect; nearly all actives have a fitted effect of over 55% in size
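qHTS luciferase splicing reporter: luminescence rises when SMN2 exon 7 is included in transfected HEK293 cells. Compound exposure lasted 30-36 h at 37C, with 4.5 mM final sodium butyrate as control, followed by a ONE-Glo read.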
Luc counter: Kinase-Glo luciferase inhibition (counter-screen); Kinase-Glo luciferase, ATP luminescence, 8 min; Potency, µM (series often up to 38.3 µM), for the others: at the highest dose activity change, negative = inhibition, usual class: inhibitors; Q27757; actives 0.28% (n = 200,000); note: % is set by controls: 0 for no effect and ±100 for the full control effect; nearly all actives have a fitted effect of over 60% in size
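Recombinant Kinase-Glo luciferase, 10 uM ATP (linear range), luciferin; imidazole pH 7.2 / KCl / MgCl2 / Tween / BSA buffer; 8 min RT; luminescence.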
Rab9 prom act: activates the Rab9 promoter. Potency, µM (doses to about 9.22 µM), inactives show top-dose activation, negative = inhibition, hits mostly activators. actives 2.8% (n = 320,000). Huh7 Rab9 promoter-luciferase reporter, luminescence, 24 h; note: % of control where 0% means no effect; nearly all actives have a fitted effect of over 60% in size
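Huh7 reporter line, Rab9 promoter upstream of luciferase. Compound exposure 24 h at 37 °C in reduced-serum medium with 10% FBS. Read-out: luminescence.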
ELG1 genotox: induces genotoxicity in HEK293T cells with luciferase-tagged ELG1 | actives 1.3% (n = 330,000) | HEK293T ELG1-luciferase reporter, luminescence, 16 h | Potency, µM (titrated, usually from 46 µM), inactives show at the highest dose activity change, positive = activation, usual class: activators; note: % of control where 0% means no effect; nearly all actives have a fitted effect of over 60% in size
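Step 1: seed 2,000 HEK293T ELG1-luciferase cells per well. Step 2: add compound or DMSO, incubate 16 hr at 37 °C. Step 3: ONE-Glo, 30 min at room temperature, read luminescence.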
FLuc modulator: inhibits or activates purified firefly luciferase, miR-21 counter-screen; P08659; purified FLuc, Km substrates, luminescence inhibition; Potency, µM (series often up to 57.5 µM), for the others: at the top dose activity change, negative = inhibition, actives largely listed as inhibitors; actives 6.9% (n = 360,000);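 note: plate controls were vehicle for no effect and reference inhibitor for full effect; nearly all actives have a fitted effect of over 55% in size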
Target sequence (P08659 whole entry, looked up): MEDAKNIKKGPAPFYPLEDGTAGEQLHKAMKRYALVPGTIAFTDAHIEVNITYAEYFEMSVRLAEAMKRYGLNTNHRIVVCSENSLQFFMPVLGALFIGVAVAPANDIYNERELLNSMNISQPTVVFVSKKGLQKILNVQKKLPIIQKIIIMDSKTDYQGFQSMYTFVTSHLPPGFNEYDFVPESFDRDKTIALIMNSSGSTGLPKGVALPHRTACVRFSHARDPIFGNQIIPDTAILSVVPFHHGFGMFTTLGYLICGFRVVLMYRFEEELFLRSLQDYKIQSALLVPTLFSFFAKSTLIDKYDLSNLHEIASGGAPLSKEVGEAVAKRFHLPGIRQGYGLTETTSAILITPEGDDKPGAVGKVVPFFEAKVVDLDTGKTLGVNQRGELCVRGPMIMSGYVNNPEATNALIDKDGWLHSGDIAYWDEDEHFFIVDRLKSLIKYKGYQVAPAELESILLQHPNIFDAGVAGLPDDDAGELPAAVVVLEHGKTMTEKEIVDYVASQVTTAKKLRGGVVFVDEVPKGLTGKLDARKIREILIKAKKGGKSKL
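Biochemical qHTS of compounds, final roughly 60 µM downward over six points, against 10 nM purified firefly luciferase using Km concentrations of substrates (10 uM D-luciferin, 10 uM ATP) in Tris acetate pH 7.5 buffer; luminescence output.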
An asterisk follows results filed as active; u = inconclusive; x = no result given; [ ] = dose if it differs, or a comment. Calls come from the whole dose curve; as a rule, active = well fitted curve in the direction sought with a large enough effect; inconclusive = small, poorly fitted or top-dose-only effect, or another doubt; inactive = no such curve, though single readings can be large; an effect the other way counts as inactive or inconclusive. Potency is the fitted concentration of half-maximal effect.

SMILES	NPC1 prom act	SMN2 splice up	Luc counter	Rab9 prom act	ELG1 genotox	FLuc modulator
COc1cc(OC)c(NC(=O)C(c2ccccc2)N2Cc3ccccc3C2=O)cc1Cl (stereo unspecified)	x	x	x	x	x	0.4%
CCOc1ccc(-c2nnc(-c3cccs3)o2)cc1	0.708µM*	2µM*	-8.6%	0.631µM*	u	0.675µM*
CCN(c1cccc(C)c1)S(=O)(=O)c1nnc(NC(=O)c2ccccc2Cl)s1	x	x	x	x	x	13.5µM*
O=C(Nc1ccc(O)c(C(=O)O)c1)c1cccc(NC(=O)c2ccco2)c1	-1.1%	x	x	-4.5%	-1.0%	10.7µM*
CC(C)(C)C(=O)Cn1ncc(N2CCOCC2)c(Br)c1=O	6.9%	7.0%	2.9%	26.1%	8.8%	-2.4%
Cc1cc(/C=C(\C#N)C(=O)NC2CC2)c(C)[nH]1	3.98µM*	11.2µM*	-12.0%	3.16µM*	u	12µM*
O=C(O)c1cc(NN=Nc2cccc([N+](=O)[O-])c2)cc([N+](=O)[O-])c1	-4.7%	x	x	-1.9%	0.8%	u
COc1ccc(C(=O)Nc2ccc3c(c2)OCCO3)cc1Br	1µM*	x	x	1.26µM*	u	1.51µM*
COc1ccc(C(=O)COC(=O)CN2C(=O)C3C4C=CC(C4)C3C2=O)cc1 (stereo unspecified)	-2.2%	u	-1.4%	-2.6%	2.4%	1.3%
O=C(O)c1ccccc1NC(=S)NC(=O)c1sc2ccccc2c1Cl	14.8%	25.9%	-2.0%	24.8%	4.2%	23.9µM*
COCCn1c(CNC(=O)c2cc(OC)c(OC)c(OC)c2)nc2cccnc21	x	x	x	x	x	1.5%
Nc1c(-c2ccccc2)cnn1-c1cccc(Cl)c1	1.12µM*	x	x	1.41µM*	u	3.38µM*
CC1CC1C(=O)OCc1cc(=O)n2cc(Br)ccc2n1 (stereo unspecified)	2.51µM*	12.6%	8.4%	3.55µM*	u	9.53µM*
CCOC(=O)/C(=C\c1ccc(OC)c(OC)c1)C(=O)c1cccnc1	3.8%	x	x	-0.7%	-1.2%	-1.6%
O=C(NCc1ccccn1)Nc1ccccc1	u	x	-28.2%	1.58µM*	u	13.5µM*
COc1ccc(-c2nc3c4ccccc4n(CC(=O)Nc4cc(F)ccc4F)c(=O)n3n2)cc1	x	x	x	x	x	-18.6%
Cc1ccc(O)c(C2=NNC(c3ccc(Cl)cc3)C2)c1 (stereo unspecified)	-0.2%	x	x	27.3%	5.1%	26.9µM*
Cc1cccc(Cc2nnc(CCC(=O)N(CC3CC3)CC3CCCO3)o2)c1 (stereo unspecified)	u	x	0.6%	u	u	21.3µM*
CCc1ccc(NC(=S)Nc2cccc(OC)c2)cc1	-6.7%	6.9%	-2.5%	2.4%	6.0%	21.3µM*
Cc1nn(C)c2c1c(-c1ccccc1)cc(=O)n2Cc1ccccc1Cl	x	x	x	x	x	-1.4%
Cc1nn(C)cc1/C=C/C(=O)c1cccs1	u	u	-8.9%	u	18.4µM*	5.36µM*
CCCN1CCN(C(=O)c2cc3c(s2)-c2ccccc2OC3)CC1	u	x	x	3.98µM*	14.6µM*	7.57µM*
COc1ccc(-n2nc(C(=O)NCC(=O)N3CCCC(C)C3)c3ccccc3c2=O)cc1Cl (stereo unspecified)	-2.4%	x	x	-0.9%	-2.3%	5.36µM*
Cc1ccc2c(c1)C(c1ccc(F)cc1)N(C(=O)c1ccc(OC(C)C)cc1)CC(=O)N2 (stereo unspecified)	x	5.8%	x	x	x	-6.9%
CN(C)c1ccc(/C=N/NC(=O)c2cccc(C(=O)N/N=C/c3ccc(N(C)C)cc3)n2)cc1	1.7%	2.2%	-2.7%	-4.6%	5.3%	u
SMILES	NPC1 prom act	SMN2 splice up	Luc counter	Rab9 prom act	ELG1 genotox	FLuc modulator
Cc1ccc(NC(=O)C(=O)NCC(c2ccc3c(c2)OCO3)N2CCOCC2)cc1C (stereo unspecified)	x	x	x	x	x	0.7%
Fc1ccc(Nc2c(-c3c[nH]c4ccccc34)nc3ccccn23)cc1	x	u	x	x	x	-7.1%
COc1ccc(-c2cc(-c3ccc(Cl)cc3)n[nH]2)c(O)c1	1.78µM*	x	x	2.51µM*	u	6.01µM*
COc1ccc(Cl)cc1NC(=O)Cn1cnc2sc(C)c(S(=O)(=O)N3CCN(c4ccccc4OC)CC3)c2c1=O	x	-1.0%	x	x	x	6.1%
O=C(CN1C(=O)/C(=C\C=C\c2ccccc2)SC1=S)Nc1ccc(F)cc1	0.1%	4.47µM*	-1.9%	1.3%	3.9%	-5.8%
O=S(=O)(Nc1cccc(-c2ccc(N3CCCCCC3)nn2)c1)c1ccccc1F	16.3%	x	x	u	u	19µM*
COc1ccc2[nH]c(C(=O)Nc3ncc(C)cc3Br)cc2c1	-0.2%	x	x	14.1%	-0.3%	19µM*
COc1ccc(/C(C#N)=C/c2ccccn2)cc1	2µM*	x	x	1.41µM*	u	4.78µM*
OCC(O)/C=N/Nc1nc2ccccc2s1 (stereo unspecified)	16.4%	u	1.8%	13.3%	-5.6%	-8.5%
NCCNS(=O)(=O)c1ccc(N)cc1	x	-8.5%[9.22 µM]	0.0%[7.66 µM]	x	x	x
Cc1cccc(C)c1NC(=O)N1CC=CCC1	-0.2%	x	x	-5.7%	-0.3%	-1.8%
Cc1ccc(-c2nc3sc(CCNC(=O)c4ccc(Br)o4)c(C)n3n2)cc1	x	x	x	x	x	10.7µM*
CCCN1C(=O)S/C(=C\c2ccc(N3CCOCC3)o2)C1=O	22.0%	-23.3%	8.9%	u	u	u
COc1ccc(-c2noc(-c3ccccc3C(=O)Nc3cccnc3)n2)cc1OC	-0.6%	-16.8%	-1.1%	-2.2%	-2.6%	u
Cc1ccccc1Cn1c(=O)n(CC2CCC(C(=O)N3CCC(C)CC3)CC2)c(=O)c2sccc21 (stereo unspecified)	x	x	x	x	x	-13.2%
O=C1N(c2ccccc2)CCN1c1ccccc1	0.501µM*	x	x	1.12µM*	u	1.51µM*
COC(=O)c1ccc(NC(=O)c2cc3sccc3n2C)cc1	19.0%	x	-5.2%	-17.0%	0.0%	10.7µM*
Cc1ccc(-n2[nH]c(C)c(/C=N/Nc3ccc([N+](=O)[O-])cc3[N+](=O)[O-])c2=O)cc1	-7.9%	-63.1%	u	-11.0%	-10.7%	19µM*
c1ccc2cc(NCNc3ccc4ccccc4c3)ccc2c1	x	8.4%[9.22 µM]	-0.1%[7.66 µM]	x	x	x
COc1ccc(NC(=O)c2oc3ccccc3c2NC(=O)COc2ccc(F)cc2)c(OC)c1	x	-6.8%	x	x	x	0.2%
Cc1ccccc1OCC(O)CN1C(=O)c2ccccc2C1=O (stereo unspecified)	2.6%	x	x	4.2%	9.0%	13.5µM*
CCCN1CCN(C(=O)c2noc3c2COc2ccc(C)cc2-3)CC1	3.3%	x	x	-0.7%	3.4%	-14.4%
Cc1cccc(C(=O)OC2CCOC2=O)c1O (stereo unspecified)	-6.0%	x	x	-2.5%	-1.4%	-0.8%
O=C(CSc1nc2c(c(=O)[nH]1)CCCC2)Nc1ccccc1C(F)(F)F	x	x	x	x	x	-1.2%
COc1ccc(N=Cc2cccc(C)c2O)cc1Cl	-3.7%	6.8%	-2.9%	10.2%	1.9%	26.9µM*
Fc1ccc(Nc2nc(N/N=C/c3ccco3)nc(N3CCCCC3)n2)cc1	-8.1%	-24.0%	-4.3%	-3.5%	-13.7%	26.9µM*
Nc1ccccc1C#CC(=O)c1ccccc1	-0.5%	x	x	-2.4%	-1.2%	6.01µM*
CN(C)c1ccc(C(=O)NCC2CCCO2)cc1 (stereo unspecified)	u	25.1µM*	-4.1%	27.9%	u	u
